We go through 51 compounds from ChEMBL document CHEMBL4513216, “Probing the Open Global Health Chemical Diversity Library for Multistage-Active Starting Points for Next-Generation Antimalarials” (ACS Infect Dis, 2020).

The campaign covered roughly 65,000 compounds. About 2,100 (3.2%) showed an effect of 50% or more. The median lay at about -52%. Shown is part of a subset that was picked to be rich in strong results.

The experiment relates to Plasmodium falciparum. Put plainly: Screen against P. falciparum Asexual Blood Stage (ABS), at 5uM. It is filed as functional, Dd2. Conditions: tested at 5 uM.
With `COc1cc(C2SCC(=O)Nc3[nH]ncc32)cc2c1OCO2` (stereo unspecified), the INHIBITION is on record as -86.5%.
As for `CC(C)c1ncc(Cl)c(C(=O)N2CCN3CCCCC3C2)n1` (stereo unspecified), the figure is -158%; as for `c1cc(CO[C@H]2CC[C@H]3[C@H]2OCCN3Cc2nccs2)ccn1`, -84.3%; as for `CC(C)(C)n1cc(C(=O)NCCN2CCOCC2)c2cccnc21`, -89.4%.
Regarding `O=C(C1CCC1)N1CCC2(CCNCC2)C1`, the INHIBITION was found to be -39.1%.
Consider `CC(C)N1CCCC(C(=O)N2CCN(c3nsc4ccccc34)CC2)C1` (stereo unspecified), for which the INHIBITION worked out at 70.4%.
As to `Cc1cc(CC(=O)N2CCN(CC(C)C)[C@@H]3CS(=O)(=O)C[C@@H]32)ccc1F`, the INHIBITION came to -48.2%.
Regarding `CC(C)N1CCCCC1c1nc(N(C)C)ncc1I` (stereo unspecified), the INHIBITION came to 72%.
For the compound `O=C(C1CCCCC1)N1CC2(CCNCC2)C1`, the INHIBITION was -23.1%.
As for `O=C1C[C@H]2[C@H](CCN2Cc2ccccn2)N1CC1CC1`, the INHIBITION is given as -90.1%.
As for `O=C1CSC(c2ccsc2)c2sccc2N1` (stereo unspecified), the figure is -15.7%; as for `CCN(CC1CCCN(CCc2cccc(OC)c2)C1)C(=O)CN(C)C` (stereo unspecified), 83.3%; as for `Cn1ncc2c(N3CCCC4(CCNC4)C3)nc(C(C)(C)C)nc21` (stereo unspecified), 38.2%.
Consider `OCCN1CCC(CNCc2ccc(N3CCCCC3)cc2)CC1`, for which the INHIBITION is 91.9%.
As for `Cc1cc(C)c(CNc2ncnc3c2cnn3C)c(=O)[nH]1`, the figure is -55.6%; as for `NCC(=O)N1CCCC1c1ccc(C(=O)NCc2ccoc2)s1` (stereo unspecified), 92.6%; as for `COc1ccc(CNC(=O)C2=NN(c3ccc(C)cc3)C(=O)CN2)cc1`, 75%.
In the case of `Fc1cnc(N2C[C@H]3CN(Cc4cccc(F)c4)C[C@H]3C2)nc1` it was 21.5%; in that of `Fc1ccccc1-c1cccc(C2CCCN(C3CCOCC3)C2)n1` (stereo unspecified), 82.3%; in that of `CC(C)(C)CNCC1(O)CCCN(Cc2ccccc2F)C1=O` (stereo unspecified), 84.5%.
For the compound `CC(C)(C)c1cn(C[C@H]2CC3CCN2C[C@@H]3C(=O)NC2CC2)nn1` (stereo partly specified), the INHIBITION is reported as -148%.
On to `O=C(NCCOc1cccc(Cl)c1Cl)N1CCC2(CC1)OCCO2`, for which the INHIBITION is -68.2%.
`O=C(Nc1cccnc1)[C@H]1CN(Cc2cccs2)C[C@H]2OCC[C@@H]12`: the INHIBITION is on record as 2.31%.
In the case of `Cc1cnc(N2CCN(C)c3ncccc3C2)nc1` it was -91.5%; in that of `Cc1cccc(C)c1Nc1noc2c1CN(C(=O)c1cn(C)cn1)CC2`, 88.3%; in that of `CC(Cc1c(F)cccc1F)NC(=O)Nc1cnn(CC(N)=O)c1` (stereo unspecified), -77.1%.
As to `Cc1cc(C)c2[nH]c(C)c(CC(=O)N(C)CCN(C)C)c2c1`, the INHIBITION was 61.9%.
With `Cc1noc(C)c1CN1CCO[C@H]2CN(Cc3cccnc3)C[C@H]21`, the INHIBITION amounted to 0.607%.
For `Cc1ccc(C(C)NCc2cn(CCC(N)=O)c3ccccc23)cc1C` (stereo unspecified), the INHIBITION is on record as 82.8%.
Turning to `CCC(O)CN1CCN(C(=O)Cc2ccc(C)nc2)CC1` (stereo unspecified), the INHIBITION is 36.3%.
As to `Cc1cccc(CNC2CC3(CCN(CCO)CC3)c3ccccc32)n1` (stereo unspecified), the INHIBITION came out at 78.6%.
In the case of `c1cc(CO[C@@H]2CC[C@H]3[C@H]2OCCN3CC2CCOCC2)ccn1`, the INHIBITION is given as -52.1%.
As to `CCN1C[C@H]2[C@@H](C1)N(c1ncc(F)cn1)CC[C@H]2OC`, the INHIBITION came out at 35.7%.
In the case of `Brc1cccc(C2(CNCc3cc[nH]c3)CCOCC2)c1` it was 83.1%.
Regarding `c1cc(CN2C[C@@H]3OCCN(CC4CCCO4)[C@@H]3C2)ccn1` (stereo partly specified), the INHIBITION is reported as -111%.
Regarding `CCC(CN1CCOCC1)n1cncc1-c1ccc2c(c1)CCN2CC` (stereo unspecified), the INHIBITION was 94.5%.
As for `CC(N)Cc1ccccc1Sc1ccc(O)cc1` (stereo unspecified), the figure is 72.4%.
In the case of `OC[C@@H]1[C@@H](c2ccccc2)CN2CCN(c3ccccn3)C[C@H]12` it was -63.3%; in that of `CN(C(=O)c1ccon1)[C@@H]1CCC[C@@H](Oc2ccccc2)[C@@H]1O`, 79.8%.
Turning to `O=C1NCC2(CCCN(Cc3ccncc3)C2)Oc2ccccc21` (stereo unspecified), the INHIBITION is reported as -7.11%.
Consider `CCc1cc(CN2C[C@@H]3CC[C@H]2CN(C2Cc4ccccc4C2)C3)on1`, for which the INHIBITION was 88.2%.
In the case of `Cc1ccc(N2CCN(C)c3ncccc3C2)nn1` it was -27.9%.
Take `O=C(N[C@@H]1CN(Cc2ccccn2)[C@@H]2COC[C@@H]21)C1CCC1`: the INHIBITION was -89.5%.
With `COc1cccc(OCC(=O)N2CCCSCC2CN2CCOCC2)c1` (stereo unspecified), the INHIBITION is on record as -105%.
In the case of `CC(C)(C)n1cc(C(=O)NCCCn2ccnc2)c2cccnc21` it was -3.93%.
On to `CC(=O)N(c1ccc(F)cc1)c1nc(CN2CCCC2C(C)C)cs1` (stereo unspecified), for which the INHIBITION is given as 90.3%.
As for `COCCN1CCO[C@H]2CN(C(=O)c3ccncc3F)C[C@H]21`, the figure is -230%; as for `Cc1ccc(N2CCC3(CCCN3Cc3ccn(C)n3)CC2)nn1`, -63.5%; as for `C[C@H]1C[C@@H]2CCN(Cc3ccccn3)C[C@H]2O1`, -59.7%.
On to `O=C(NCCCN1CCCCC1)c1ccc(-n2ccc3ccccc32)s1`, for which the INHIBITION is reported as 79%.
On to `Cn1ncc2c(N3CCCN4CCC[C@H]4C3)nc(C(C)(C)C)nc21`, for which the INHIBITION is listed as -68.8%.
